Source: the supplement of paper PMC6555819

Assays:
Assay in all cases: PBM binding z-score (relative to random genomic background probes); higher = stronger binding; sequences stand for … in GC…GCGATTGACAGCGTAGAATGAAGG
[1] = test system: RARb homodimer (NR concentration 270 nM)
Summary of the method: (§1)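 Random background probes are the reference for binding z-scores. These scores derive from regression-normalized fluorescence on custom Agilent 4×180K protein-binding microarrays incubated 1 h with ligand-free nuclear receptor dimers. Binding was detected with antibodies against each partner (one per run).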

[2] = test system: RARg:RXRa (NR concentration 270 nM, RXRa partner concentration 90 nM)
Summary of the method: as §1

[3] = test system: RARg homodimer (NR concentration 270 nM)
Summary of the method: as §1

[4] = test system: RXRa DBDmut IVT, anti-RXR (DBD mutation: RXRa K156A/R161A, NR concentration 90 nM)
Summary of the method: as §1

[5] = test system: RXRa homodimer (NR concentration 180 nM)
Summary of the method: as §1

[6] = test system: THRa:RXRa (NR concentration 90 nM, RXRa partner concentration 90 nM)
Summary of the method: as §1

[7] = test system: THRa homodimer (NR concentration 90 nM)
Summary of the method: as §1

[8] = test system: VDR:RXRa (NR concentration 270 nM, RXRa partner concentration 90 nM)
Summary of the method: as §1

[9] = test system: VDR homodimer (NR concentration 270 nM)
Summary of the method: as §1

Sequence: CGTCCAAGGTCAAAGGTAAGTGAAGAGATGACGG
- PBM binding z-score [1]: 4.06
- PBM binding z-score [2]: 6.23
- PBM binding z-score [3]: 6.89
- PBM binding z-score [4]: 3.8
- PBM binding z-score [5]: 7.74
- PBM binding z-score [6]: 3.91
- PBM binding z-score [7]: 1.96
- PBM binding z-score [8]: 4.55
- PBM binding z-score [9]: 2.48

Sequence: TCATATGGGTAAAGGTGAAAGTCGAACGATATGA
- PBM binding z-score [1]: 1.36
- PBM binding z-score [2]: 1.41
- PBM binding z-score [3]: 0.964
- PBM binding z-score [4]: 0.352
- PBM binding z-score [5]: 2.08
- PBM binding z-score [6]: 1.24
- PBM binding z-score [7]: -0.573
- PBM binding z-score [8]: 0.608
- PBM binding z-score [9]: -0.341

Sequence: ATCTCTAGGTAAAAGTTCTGTGAATCCCGAGGAT
- PBM binding z-score [1]: -0.265
- PBM binding z-score [2]: 0.293
- PBM binding z-score [3]: 0.308
- PBM binding z-score [4]: -0.0693
- PBM binding z-score [5]: 0.153
- PBM binding z-score [6]: 0.234
- PBM binding z-score [7]: 0.364
- PBM binding z-score [8]: -0.0345
- PBM binding z-score [9]: 0.467

Sequence: ACTTACGGGTCGACGAGGTTATAGCACGCGTATA
- PBM binding z-score [1]: 1.57
- PBM binding z-score [2]: 2.39
- PBM binding z-score [3]: 1.72
- PBM binding z-score [4]: 1.2
- PBM binding z-score [5]: 2.93
- PBM binding z-score [6]: 3.05
- PBM binding z-score [7]: 0.75
- PBM binding z-score [8]: 6.05
- PBM binding z-score [9]: 2.03

Sequence: CATACAGGGTCAGCTAGGACAGAGTAGGGACGGC
- PBM binding z-score [1]: 3.14
- PBM binding z-score [2]: 4.21
- PBM binding z-score [3]: 4.66
- PBM binding z-score [4]: 1.58
- PBM binding z-score [5]: 3.74
- PBM binding z-score [6]: 3.54
- PBM binding z-score [7]: 1.31
- PBM binding z-score [8]: 4.03
- PBM binding z-score [9]: 1.19

Sequence: CATACAGGGTCAGCTAGGCCATAGTAGGGACGGC
- PBM binding z-score [1]: 3.28
- PBM binding z-score [2]: 4.35
- PBM binding z-score [3]: 4.7
- PBM binding z-score [4]: 1.7
- PBM binding z-score [5]: 4.53
- PBM binding z-score [6]: 3.22
- PBM binding z-score [7]: 0.737
- PBM binding z-score [8]: 4.92
- PBM binding z-score [9]: 1.1

Sequence: ATCGAAAGGTCGAGGTGAGTATAGAGAAAGGGAA
- PBM binding z-score [1]: 2.86
- PBM binding z-score [2]: 4.31
- PBM binding z-score [3]: 4.51
- PBM binding z-score [4]: 0.657
- PBM binding z-score [5]: 4.3
- PBM binding z-score [6]: 2.81
- PBM binding z-score [7]: 0.624
- PBM binding z-score [8]: 2.69
- PBM binding z-score [9]: 0.373

Sequence: ATCTCTAGGTAACCAGTTCAGTGAAAGAGAGGAC
- PBM binding z-score [1]: 1.05
- PBM binding z-score [2]: 0.822
- PBM binding z-score [3]: 0.768
- PBM binding z-score [4]: 0.358
- PBM binding z-score [5]: 0.791
- PBM binding z-score [6]: 1.35
- PBM binding z-score [7]: 1.18
- PBM binding z-score [8]: 1.16
- PBM binding z-score [9]: 1.35
